Each structure is given as a SMILES string. “And” between values parts separate entries of the source, which are not always exact repeats. Equal entries are not always repeated. The whole screen tested about 400,000 compounds, of which about 2,200 (0.55%) were called active. Where a call stands in place of a potency, no number is given. Inconclusive results (about 1%) are left out. The full list was thinned out, with actives kept by preference. Values without a mark were called inactive. Calls come from the whole dose curve; as a rule, active = well fitted inhibition curve with a large enough effect; inconclusive = small, poorly fitted or top-dose-only effect, or another doubt; inactive = no such curve, though single readings can be large or run the other way. Positions of bridges follow the written chain, without caps; N, C: chain ends. Residues, ends and D or L forms follow the SMILES beside them.
Potency is the fitted concentration of half-maximal effect.

Sequence of DNA polymerase kappa (Homo sapiens) (Q9UBT6 whole entry, looked up): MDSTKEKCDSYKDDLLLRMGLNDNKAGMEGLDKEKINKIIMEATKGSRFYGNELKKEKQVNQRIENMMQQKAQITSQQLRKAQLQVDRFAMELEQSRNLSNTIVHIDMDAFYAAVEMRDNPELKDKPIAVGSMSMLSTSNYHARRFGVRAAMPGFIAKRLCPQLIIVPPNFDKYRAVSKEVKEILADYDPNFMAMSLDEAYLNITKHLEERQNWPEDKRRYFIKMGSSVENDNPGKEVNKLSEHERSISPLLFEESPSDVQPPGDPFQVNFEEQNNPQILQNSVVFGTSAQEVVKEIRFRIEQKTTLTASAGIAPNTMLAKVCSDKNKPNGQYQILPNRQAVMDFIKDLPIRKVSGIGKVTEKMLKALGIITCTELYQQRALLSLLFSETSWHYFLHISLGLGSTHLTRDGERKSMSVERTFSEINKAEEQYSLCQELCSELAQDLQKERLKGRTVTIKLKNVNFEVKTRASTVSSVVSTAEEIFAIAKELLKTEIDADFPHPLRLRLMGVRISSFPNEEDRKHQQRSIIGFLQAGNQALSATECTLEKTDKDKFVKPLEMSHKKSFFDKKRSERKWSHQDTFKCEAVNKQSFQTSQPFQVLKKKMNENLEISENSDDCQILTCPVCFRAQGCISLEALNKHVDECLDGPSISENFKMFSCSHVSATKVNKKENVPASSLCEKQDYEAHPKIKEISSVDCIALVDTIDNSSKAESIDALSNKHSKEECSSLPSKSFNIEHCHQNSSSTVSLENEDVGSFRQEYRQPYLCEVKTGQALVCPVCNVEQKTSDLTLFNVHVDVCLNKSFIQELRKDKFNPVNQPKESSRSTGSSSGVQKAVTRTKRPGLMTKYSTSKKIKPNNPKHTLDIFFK

In this test the target is DNA polymerase kappa (Homo sapiens) (UniProt Q9UBT6). In words: qHTS for Inhibitors of Polymerase Kappa. Conditions: purified Pol kappa, fluorescent DNA synthesis assay, 10 min; series mostly up to 107 µM. The essentials:
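Kinetic fluorescence screen: compound preincubated 15 min RT with 10 nM enzyme; 50 nM substrate (final) initiates; reads at 0/10 min.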
On to `COc1cccc(-c2nc(Nc3ccncc3)c3ccccc3n2)c1`, for which the Potency result was “inactive”.
Take `COc1cccc(-c2cc(=O)c3cc(NC(=O)c4ccc(C)cc4)ccc3[nH]2)c1`: the Potency result was “inactive”.
With `COc1cc(NS(=O)(=O)c2ccc3c(c2)OCC(C(=O)N2CCCC2)O3)cc(OC)c1` (configuration not stated), the Potency result was “inactive”.
Same read-out and setting: as for `CC(=O)c1ccc(S(=O)(=O)N2CCN(C(=O)/C=C/c3ccc4ccccc4n3)CC2)cc1`, the figure is 79.4 µM (active); as for `O=C(Nc1ccccc1)c1ccccc1OCc1ccccc1`, “inactive”.
Same read-out and setting: for `COc1ccc(CNc2ncnc3ccc(-c4cccnc4)cc23)c(OC)c1` the value was “inactive”.
Consider `COc1ccc(-c2nc3cnc(Oc4ccccc4)nc3n(Cc3cccs3)c2=O)cc1`, for which the Potency result is “inactive”.
For the molecule `NCCC(=O)c1ccccc1N`, the activity, negative = inhibition is 1.11% [at 19.4 µM].
With `CCN(Cc1ccncc1)C(=O)[C@@H](CO)c1ccccc1`, the activity, negative = inhibition was -2.15% [at 12 µM] and -8.7% [at 19.4 µM].
On to `COc1ccc(CCC(=O)c2c(O)cc(OC3OC(CO)C(O)C(O)C3O[C@@H]3OC(C)C(O)C(O)C3O)cc2O)cc1O` (some centres not stated), for which the Potency result is “inactive”.
Still for that read-out and setting: for `Cc1cc(C)c2nc(-c3ccco3)cc(C(=O)O)c2c1` the value was 22.4 µM (active).
Same read-out and setting: for `COc1ccc(NC(=O)CSc2nc3ccccc3[nH]2)cc1` the value was “inactive”; for `Cc1nc2cnc(N3CCN(C)CC3)nc2n(CCC#N)c1=O`, “inactive”.
Same read-out and setting: as for `CCOc1cccc2c1N[C@@H](c1ccc(C(=O)O)cc1)[C@H]1CC=C[C@@H]21`, the figure is 3.98 µM (active).
On to `Cc1cccc(NC(=O)CSc2nc(-c3ccco3)cc(C(F)(F)F)n2)c1C`, for which the Potency entry is “inactive”.
Same read-out and setting: as for `CC(C)(C)OC(=O)N(Cc1ccco1)S(=O)(=O)c1ccccc1Br`, the entry is “inactive”; as for `CCOc1ccc(CNC(=O)c2cc(-c3ccc(Cl)s3)nc3ccccc23)cc1`, “inactive”.
For `COc1ccc(/C=C/c2ccnc3ccccc23)cc1OC`, the Potency result was “inactive”.
Consider `O=C(c1ccc(Br)o1)N1CCN(CCOc2ccccc2)CC1`, for which the Potency entry was “inactive”.
The same measure, in the same setting: as for `COc1ccc2c3c1OC1CC(O)C=C[C@@]31CCN(C)C2` (some centres not stated), the entry is “inactive”.
`Cc1ccc(S(=O)(=O)N2CCCC2C(=O)OCc2nc3sc(C)c(C)c3c(=O)[nH]2)cc1` (configuration not stated): the Potency result is “inactive”.
In the case of `NC[C@@H]1O[C@H](O[C@@H]2[C@H](O[C@@H]3O[C@H](CO)[C@@H](COC[C@H]4O[C@@H](CN)[C@@H](O)[C@@H](O)[C@@H]4N)[C@@H]3O)[C@@H](O)[C@@H](N)C[C@H]2N)[C@@H](N)[C@H](O)[C@@H]1O`, the activity, negative = inhibition is -0.462% [at 12 µM].
In the case of `O=C(CSC(=S)N1CCCCC1)c1c(F)cccc1F`, the Potency entry is “inactive”.
For the molecule `CC(C)(C)C1C/C(=C/c2ccco2)C(=O)/C(=C/c2ccco2)C1` (configuration not stated), the Potency result was “inactive”.
Consider `CC(C)=CCC[C@]1(C)[C@@H](CC=C(C)C)C[C@@]2(CC=C(C)C)C(=O)[C@]1(C(=O)C(C)C)C(=O)C(CC=C(C)C)=C2O`, for which the activity, negative = inhibition is -7.28% [at 19.4 µM].
As for `COCCNc1ccnc(-c2cccc(NS(C)(=O)=O)c2)n1`, the Potency entry is “inactive”.
Same read-out and setting: for `CN1CCN(C(=O)c2cnn(-c3ccccc3)c2NC(=O)c2ccc([N+](=O)[O-])cc2)CC1` the value was “inactive”; for `O=C(Nc1ccc([N+](=O)[O-])cc1)c1cnn2c1NC(=C1CC1)C=C2C(F)F`, “inactive”; for `O=C(CN1CCN(S(=O)(=O)c2cc(Cl)ccc2Cl)CC1)c1ccc(O)c(O)c1`, 28.2 µM (active).
Consider `COc1cccc(Cn2c(=O)c(CCc3ccccc3)nc3cnc(N(C)C)nc32)c1`, for which the Potency result is “inactive”.
On to `CCOc1cccc(CC(=O)N2CCc3c([nH]c4ccccc34)C2c2ccc(F)cc2)c1OCC` (configuration not stated), for which the Potency entry is “inactive”.
`CC(=O)OC1C([N+]2(C)CCCCC2)C[C@H]2C3CC[C@H]4C[C@H](OC(C)=O)C([N+]5(C)CCCCC5)CC4(C)C3CCC12C` (some centres not stated): the activity, negative = inhibition is -5.47% [at 19.4 µM].
In the case of `C=CCn1c(=S)[nH]c2scc(-c3ccco3)c2c1=O`, the Potency is 22.4 µM (active).
As for `CCCCCCCC/C=C\CCCCCCCC(=O)OC[C@H](CO)OC(C)=O`, the activity, negative = inhibition is 0.528% [at 19.4 µM].
On to `Nc1nc2c(ncn2[C@@H]2O[C@H](COP(=O)(O)OP(=O)(O)OP(=O)(O)O)[C@@H](O)C2O)c(=O)[nH]1` (some centres not stated), for which the activity, negative = inhibition was -4.75% [at 19.4 µM].
For the molecule `COc1ccccc1-c1cc(NCc2cccs2)ncn1`, the Potency entry is “inactive”.
On to `Brc1ccc(C2=NCCC(c3ccccc3)O2)cc1` (configuration not stated), for which the Potency entry is “inactive”.
Same read-out and setting: for `Oc1cc(O)c2c(c1)OC(c1ccc(O)c(O)c1)C(O)C2` (configuration not stated) the value was 3.16 µM (active); for `COCCn1c(=O)c(-c2ccc(OC)cc2)nc2cnc(Oc3cccc(Cl)c3)nc21`, “inactive”.
The same measure, in the same setting: as for `C[C@@H]1O[C@@H](OC[C@H]2O[C@@H](Oc3c(-c4ccc(O)cc4)oc4cc(O)cc(O)c4c3=O)[C@H](O)[C@@H](O)[C@@H]2O)[C@H](O)[C@H](O)[C@H]1O`, the entry is “inactive”.
As for `CC(C)(C)c1ccc(C(=O)C[n+]2cccc3cc(Cl)ccc32)cc1`, the Potency entry was “inactive”.
The same measure, in the same setting: as for `Cc1ccccc1-c1ccc(C(=O)O)s1`, the entry is “inactive”; as for `O=c1c(-c2ccc(F)c(F)c2)nc2cncnc2n1-c1ccccc1`, “inactive”; as for `Cc1ccc(N=C2NC(=O)/C(=C/C=C/c3ccco3)S2)cc1C`, 28.2 µM (active).
On to `CC(=O)OCC(=O)C1CCC2C3CCC4=CC(=O)CC[C@@]4(C)C3CC[C@]12C` (some centres not stated), for which the Potency entry is “inactive”.
`O=C(Nc1cccc(F)c1)N1CC2(CCN(C(=O)c3cnccn3)CC2)C1`: the Potency result is “inactive”.
For `C[C@@H](O)[C@@H]1NC(=O)[C@H](CCCCN)NC(=O)[C@H](Cc2c[nH]c3ccccc23)NC(=O)[C@H](Cc2ccccc2)NC(=O)[C@H](Cc2ccccc2)NC(=O)[C@H](CC(N)=O)NC(=O)[C@H](CCCCN)NC(=O)[C@@H](NC(=O)[C@@H]2CCCN2)CSSC[C@@H](C(=O)N[C@@H](CCCCN)C(=O)O)NC(=O)[C@H](CO)NC(=O)[C@H](CO)NC(=O)[C@H](Cc2ccccc2)NC1=O` (H-PCKNFFWKTFSSCK-OH; disulfide 2-13), the Potency result was “inactive”.
On the same count and under the same terms, as for `CCc1ccc(NC(=O)C2CCCN2S(=O)(=O)c2ccc3nc(-c4ccccc4)[nH]c3c2)cc1` (configuration not stated), the figure is 89.1 µM (active); as for `CC(C)C(NS(=O)(=O)c1ccc(-c2ccc(Br)cc2)cc1)C(=O)O` (configuration not stated), “inactive”; as for `Cn1c(N)c(C(=O)COC(=O)c2ccccc2NCc2ccco2)c(=O)n(C)c1=O`, “inactive”.
Same read-out and setting: for `COc1ccc(Cc2nnc(NC(=O)Cc3cccs3)s2)cc1` the value was 14.1 µM (active); for `Cc1ccc(CNC(=O)CSC2=Nc3ccccc3C3=NC(C)C(=O)N23)cc1` (configuration not stated), “inactive”.

Values taken from PubChem BioAssay AID588579 (National Center for Advancing Translational Sciences (NCATS), 2011).
